Reference: PubChem BioAssay (NCATS)
“And” between values parts separate entries of the source, which are not always exact repeats. Equal entries are not always repeated. Inconclusive results are not listed. The source made the active and inactive calls. Unless noted, calls come from the whole dose curve; as a rule, active = well fitted curve in the direction sought with a large enough effect; inconclusive = small, poorly fitted or top-dose-only effect, or another doubt; inactive = no such curve, though single readings can be large; an effect the other way counts as inactive or inconclusive.

Legend:
[1] = biological target: Voltage-gated inwardly rectifying potassium channel KCNH2 (Homo sapiens) (UniProt Q12809); test: qHTS Assay for Small Molecule Inhibitors of the Human hERG Channel Activity (AID 588834);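 note: lower thallium flux fluorescence means stronger hERG block; nearly all actives have a fitted effect of over 50% in size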; note: potency is the fitted concentration of half-maximal effect
Method in brief: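 Measured: FluxOR fluorescence after thallium stimulation in U2OS cells transduced with hERG by baculovirus. Compounds pre-incubated around 10 min; medium Opti-MEM with 2% FCS. AC50 from Hill equation.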

[2] = biological target: Luciferin 4-monooxygenase (Photinus pyralis) (UniProt P08659); test: Biochemical firefly luciferase enzyme assay for NPC (AID 624030);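 note: purified P. pyralis luciferase at 10 nM with luciferin and ATP substrate; series mostly up to about 59 µM; 0% = DMSO and -100% = full luciferase inhibition by PTC124 control; nearly all actives have a fitted effect of over 70% in size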
Method in brief: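 Counter-screen for direct inhibition of the luciferase enzyme by approved-drug library compounds, run at 10 nM enzyme in 50 mM Tris acetate (final). Luminescence was read within 5 min of enzyme-buffer addition and normalized to PTC124 versus DMSO (0%).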

[3] = S16 Schwann cell viability assay (CellTiter-Glo assay) (AID 624031);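 note: cellular ATP luminescence as a viability measure; series mostly up to about 58 µM; plate controls were DMSO-treated cells for no effect and cell-free wells for full effect; nearly all actives have a fitted effect of over 70% in size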
Method in brief: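 Luminescent ATP read-out (CellTiter-Glo) after 24 h compound exposure of native S16 rat Schwann cells at 37 °C. Signals were normalized between cell-free wells and DMSO-treated cells, set as 0% activity.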

[4] = S16 Schwann cell PMP22 intronic element firefly luciferase assay (AID 624032);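 note: series mostly up to about 58 µM; plate controls were DMSO for no effect and PTC124 positive control mean for full effect; nearly all actives have a fitted effect of over 30% in size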
Method in brief: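 Rat S16 Schwann cells stably carrying a PMP22 intronic element-driven Fluc reporter were seeded overnight, then exposed to compounds for 24 h at 37 °C. Luminescence was normalized to PTC124 (positive control) and DMSO (0% activity).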

[5] = S16 Schwann cell PMP22 intronic element beta-lactamase assay (AID 624044; calls by dose curve;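 note: 0% = DMSO and -100% = potassium clavulanate positive control; nearly all actives have a fitted effect of over 15% in size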)
Method in brief: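 Rat S16 Schwann cells with beta-Lac driven by a PMP22 intronic element, compound-treated 24 h at 37 °C. LiveBLAzer FRET B/G read: 460 nm normalized to potassium clavulanate vs DMSO; 535 nm FRET as viability; concentration-effect curves classified.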

[6] = biological target: Glutaminase kidney isoform, mitochondrial (Homo sapiens) (UniProt O94925); test: qHTS for Inhibitors of Glutaminase (GLS): LOPAC Validation (AID 624146);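 note: glutamate product detected by oxidase and peroxidase coupled Amplex red fluorescence gain; series mostly up to about 46 µM; % is set by controls: 0 for no effect and ±100 for the full control effect; nearly all actives have a fitted effect of over 60% in size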
Method in brief: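 hKGA; 45 mM KH2PO4 pH 8.2 + 0.02% Tween-20; cpd via pin tool; 1 mM Gln soln; GluOx/HRP/Amplex Red; RT 30 min; fluor. t0 & final.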

[7] = qHTS of Trypanosoma Brucei Inhibitors: LOPAC Validation (AID 624147); note: 0% is about no effect
Method in brief: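 Enzyme and substrate buffer are dispensed first and compound is pin-transferred. ADP at 130 uM final then starts the reaction, which runs 45 min at room temperature. Detection reagent is added for 10 min before luminescence is imaged.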

[8] = biological target: Glucagon-like peptide 1 receptor (Homo sapiens) (UniProt P43220); test: qHTS of GLP-1 Receptor Agonists: LOPAC Validation (AID 624148);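 note: 0% is about no effect; higher luminescence signal means agonism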
Method in brief: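 HEK293 cells stably co-expressing a cAMP-responsive luciferase reporter and a hypersensitive GLP-1R were plated 12 h at 37 °C and exposed to compounds for 4-6 hr at 37 °C, 5% CO2. Luminescence was read 12 min after adding detection reagent.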

[9] = biological target: Glucocorticoid receptor (Homo sapiens) (UniProt P04150); test: qHTS assay for small molecule antagonists of glucocorticoid receptor signaling (AID 588533; active = well fitted inhibition curve with a large enough effect in the signal ratio, with a control signal flat, not every such curve was filed as active; the % refers to the signal ratio;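 note: cells stimulated with 2 nM dexamethasone as agonist; % is set by controls: 0 for no effect and ±100 for the full control effect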)
Method in brief: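 Antagonist-mode qHTS: compound titrations added to GRE-bla HeLa cells, then dexamethasone 2 nM final; 18 h, 37 C. CCF4 FRET fluorescence normalized to dexamethasone and DMSO; IC50 from Hill fit.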

[10] = qHTS assay for small molecule antagonists of peroxisome proliferator-activated receptor delta signaling (AID 588535; active = well fitted inhibition curve with a large enough effect in the signal ratio, with a control signal flat, not every such curve was filed as active; the % refers to the signal ratio;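 for max response: cells co-treated with a PPAR-delta agonist as stimulator during compound exposure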); conditions: HEK293T PPARd-UAS-bla, beta-lactamase FRET ratio, 18 h; 460 nm channel
Method in brief: (§1)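 Reporter: UAS-bla under PPAR-delta response element, HEK293T host. Medium: 2% charcoal/dextran FBS. Dosing: titration, 18 hrs, 37 C. Detection: CCF4, 2 hrs RT, 405 ex/460 and 530 em.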

[11] = biological target: Peroxisome proliferator-activated receptor delta (Homo sapiens) (UniProt Q03181); test: as above
Method in brief: as §1

[12] = biological target: Peroxisome proliferator-activated receptor gamma (Homo sapiens) (UniProt P37231); test: qHTS assay for small molecule antagonists of peroxisome proliferator-activated receptor gamma signaling (AID 588537; active = well fitted inhibition curve with a large enough effect in the signal ratio, with a control signal flat, not every such curve was filed as active; the % refers to the signal ratio;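 note: reporter cells co-stimulated with 50 nM rosiglitazone agonist during compound treatment; % of control where 0% means no effect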)
Method in brief: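 We seeded GeneBLAzer HEK293 reporter cells at 3000 per well, allowed 6-6.5 h attachment at 37 C, then co-treated with test compound titrations and 50 nM rosiglitazone overnight (16 h). Inhibition was quantified from 460/530 nm emission ratios.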

[13] = biological target: Vitamin D3 receptor (Homo sapiens) (UniProt P11473); test: qHTS assay for small molecule agonists of vitamin D receptor signaling (AID 588543; calls by dose curve;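 note: 0% = DMSO basal and 100% = reference agonist control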)
Method in brief: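 qHTS in agonist mode: compound titrations stimulate a VDR-driven β-lactamase reporter in HEK293T cells over 16 h at 37 °C. Response normalized to 50 nM 1α,25-dihydroxyvitamin D3 = 100%, DMSO = 0%; Hill fitting gives EC50 and maximal response.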

[14] = biological target: Thyroid hormone receptor beta (Homo sapiens) (UniProt P10828); test: qHTS assay for small molecule agonists of thyroid hormone receptor beta signaling (AID 588545; calls by dose curve)
Method in brief: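 HEK 293 TR-UAS-bla; agonist mode; 18 hrs, 37 C; CCF4, ex 405/em 460 and 530 nm; norm. T3 10 nM = 100%, DMSO = 0%; Hill fit → EC50, efficacy.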

[15] = qHTS assay for small molecule antagonists of retinoid X receptor alpha signaling (AID 588546; active = well fitted inhibition curve with a large enough effect in the signal ratio, with a control signal flat, not every such curve was filed as active; the % refers to the signal ratio;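 note: cells stimulated with 9-cis-retinoic acid as agonist; % is set by controls: 0 for no effect and ±100 for the full control effect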); conditions: HEK293T RXRa-UAS-bla, beta-lactamase ratio, antagonist mode; measured here: W530 green channel, cytotoxicity proxy
Method in brief: (§2)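 Beta-lactamase reporter inhibition, read as CCF4 fluorescence ratio (ex 405, em 460/530 nm) after 2 h at RT. HEK293T UAS-bla cells, 2500/well, were stimulated with 9-cis-RA at 500 or 100 nM final alongside test compound for 18 h at 37 C.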

[16] = biological target: Retinoic acid receptor RXR-alpha (Homo sapiens) (UniProt P19793); test: as above; conditions: HEK293T RXRa-UAS-bla, beta-lactamase ratio, antagonist mode
Method in brief: as §2

[17] = biological target: Thyroid hormone receptor beta (Homo sapiens) (UniProt P10828); test: qHTS assay for small molecule antagonists of thyroid hormone receptor beta signaling (AID 588547; active = well fitted inhibition curve with a large enough effect in the signal ratio, with a control signal flat, not every such curve was filed as active; the % refers to the signal ratio;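 note: cells stimulated with 0.4 nM T3 agonist during compound exposure; series mostly up to about 77 µM; % is set by controls: 0 for no effect and ±100 for the full control effect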); conditions: TR-UAS-bla HEK293, beta-lactamase ratio, antagonist mode, 18 h
Method in brief: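 TR-UAS-bla GripTite HEK293 cells in 2% charcoal/dextran FBS medium were preincubated 4 h at 37 C, given compound (0.59 nM to 92 uM) plus 0.4 nM T3 (final) for 18 h, then CCF4 for 2 h at RT; Hill fit gave IC50.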

[18] = biological target: Vitamin D3 receptor (Homo sapiens) (UniProt P11473); test: qHTS assay for small molecule antagonists of vitamin D receptor signaling (AID 588541; calls by dose curve;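 note: receptor activated by calcitriol during compound treatment; series mostly up to about 77 µM; % is set by controls: 0 for no effect and ±100 for the full control effect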)
Method in brief: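 VDR-UAS-bla HEK293T cells (2000/well, 2% charcoal-stripped FBS) were treated with titrated compounds plus 1-alpha,25-dihydroxyvitamin D3 (50 nM or 3 nM final) for 16 h at 37 C. CCF4 beta-lactamase fluorescence was read; Hill fits gave IC50.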

[19] = qHTS assay for small molecule agonists of retinoid X receptor alpha signaling (AID 588544; calls by dose curve); conditions: HEK293T RXRa-UAS-bla, beta-lactamase reporter, 18 h; 530 nm emission
[20] = biological target: Retinoic acid receptor RXR-alpha (Homo sapiens) (UniProt P19793); test: as above

Sequence of Peroxisome proliferator-activated receptor delta (Homo sapiens) (Q03181 whole entry, looked up): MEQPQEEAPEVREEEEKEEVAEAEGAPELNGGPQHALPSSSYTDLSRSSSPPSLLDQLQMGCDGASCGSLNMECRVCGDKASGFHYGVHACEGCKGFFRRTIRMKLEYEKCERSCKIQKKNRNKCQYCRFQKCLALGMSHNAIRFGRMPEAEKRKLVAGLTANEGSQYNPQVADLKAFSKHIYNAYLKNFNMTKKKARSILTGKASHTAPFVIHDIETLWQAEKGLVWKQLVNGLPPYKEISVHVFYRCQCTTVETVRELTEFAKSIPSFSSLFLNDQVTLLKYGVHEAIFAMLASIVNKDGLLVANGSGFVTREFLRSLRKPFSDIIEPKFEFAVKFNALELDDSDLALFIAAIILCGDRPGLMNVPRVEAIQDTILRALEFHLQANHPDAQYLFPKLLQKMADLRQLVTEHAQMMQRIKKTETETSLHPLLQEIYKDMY
Sequence of Glutaminase kidney isoform, mitochondrial (Homo sapiens) (O94925 whole entry, looked up, canonical isoform): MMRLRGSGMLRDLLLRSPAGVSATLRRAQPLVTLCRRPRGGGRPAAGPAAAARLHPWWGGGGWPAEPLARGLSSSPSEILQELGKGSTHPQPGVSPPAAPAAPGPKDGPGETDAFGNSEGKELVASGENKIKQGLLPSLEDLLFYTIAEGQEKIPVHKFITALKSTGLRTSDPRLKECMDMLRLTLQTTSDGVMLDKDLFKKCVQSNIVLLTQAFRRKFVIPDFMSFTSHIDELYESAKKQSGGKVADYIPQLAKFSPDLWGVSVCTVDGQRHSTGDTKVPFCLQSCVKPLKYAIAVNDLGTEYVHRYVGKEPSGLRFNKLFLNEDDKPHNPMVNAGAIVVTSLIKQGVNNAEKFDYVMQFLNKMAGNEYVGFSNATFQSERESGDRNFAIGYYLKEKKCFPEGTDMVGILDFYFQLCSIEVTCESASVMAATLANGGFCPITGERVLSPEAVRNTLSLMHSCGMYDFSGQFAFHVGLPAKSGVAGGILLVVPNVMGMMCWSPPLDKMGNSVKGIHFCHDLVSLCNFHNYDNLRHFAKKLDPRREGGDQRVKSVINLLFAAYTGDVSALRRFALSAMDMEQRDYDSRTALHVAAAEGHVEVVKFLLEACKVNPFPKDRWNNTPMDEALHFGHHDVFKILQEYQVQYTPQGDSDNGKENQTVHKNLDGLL
Sequence of Luciferin 4-monooxygenase (Photinus pyralis) (P08659 whole entry, looked up): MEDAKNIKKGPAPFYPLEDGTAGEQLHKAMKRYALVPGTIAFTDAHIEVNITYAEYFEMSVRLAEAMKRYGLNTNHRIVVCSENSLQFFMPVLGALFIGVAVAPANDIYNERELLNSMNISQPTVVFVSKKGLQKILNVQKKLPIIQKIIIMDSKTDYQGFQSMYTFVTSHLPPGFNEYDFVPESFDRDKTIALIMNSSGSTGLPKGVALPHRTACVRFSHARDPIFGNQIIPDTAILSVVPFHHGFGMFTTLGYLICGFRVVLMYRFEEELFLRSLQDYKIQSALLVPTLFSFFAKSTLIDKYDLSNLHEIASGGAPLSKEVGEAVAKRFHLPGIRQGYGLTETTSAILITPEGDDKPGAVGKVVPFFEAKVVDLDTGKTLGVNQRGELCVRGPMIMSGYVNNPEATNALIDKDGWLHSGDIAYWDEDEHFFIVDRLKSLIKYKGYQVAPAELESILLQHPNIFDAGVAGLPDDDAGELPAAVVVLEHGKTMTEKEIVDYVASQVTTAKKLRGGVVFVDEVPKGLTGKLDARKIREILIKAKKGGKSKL
Sequence of Retinoic acid receptor RXR-alpha (Homo sapiens) (P19793 whole entry, looked up): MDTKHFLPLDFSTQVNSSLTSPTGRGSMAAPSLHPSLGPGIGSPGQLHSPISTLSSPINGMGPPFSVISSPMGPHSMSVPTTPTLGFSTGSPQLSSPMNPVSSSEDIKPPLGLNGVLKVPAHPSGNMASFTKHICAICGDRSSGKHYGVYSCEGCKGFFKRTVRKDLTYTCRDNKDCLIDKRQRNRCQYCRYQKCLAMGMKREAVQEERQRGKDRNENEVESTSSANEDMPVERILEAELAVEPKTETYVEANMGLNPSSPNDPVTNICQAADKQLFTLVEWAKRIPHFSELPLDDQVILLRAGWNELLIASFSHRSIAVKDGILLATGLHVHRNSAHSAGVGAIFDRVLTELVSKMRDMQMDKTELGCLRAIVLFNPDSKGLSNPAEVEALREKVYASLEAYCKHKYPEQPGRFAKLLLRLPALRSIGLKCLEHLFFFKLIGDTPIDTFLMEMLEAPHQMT
Sequence of Thyroid hormone receptor beta (Homo sapiens) (P10828 whole entry, looked up): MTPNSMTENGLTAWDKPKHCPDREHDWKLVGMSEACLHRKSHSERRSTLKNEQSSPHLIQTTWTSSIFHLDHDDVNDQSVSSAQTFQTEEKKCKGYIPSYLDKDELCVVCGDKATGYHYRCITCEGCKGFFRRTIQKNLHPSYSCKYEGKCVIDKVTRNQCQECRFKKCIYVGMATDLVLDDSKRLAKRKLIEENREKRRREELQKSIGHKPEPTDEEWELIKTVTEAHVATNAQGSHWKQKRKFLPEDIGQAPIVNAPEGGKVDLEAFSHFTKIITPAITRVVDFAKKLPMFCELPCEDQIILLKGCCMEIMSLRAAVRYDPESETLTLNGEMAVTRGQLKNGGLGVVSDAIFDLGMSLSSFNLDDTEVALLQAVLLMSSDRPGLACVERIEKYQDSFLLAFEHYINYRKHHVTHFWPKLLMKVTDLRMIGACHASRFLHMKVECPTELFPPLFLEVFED
Sequence of Glucagon-like peptide 1 receptor (Homo sapiens) (P43220 whole entry, looked up): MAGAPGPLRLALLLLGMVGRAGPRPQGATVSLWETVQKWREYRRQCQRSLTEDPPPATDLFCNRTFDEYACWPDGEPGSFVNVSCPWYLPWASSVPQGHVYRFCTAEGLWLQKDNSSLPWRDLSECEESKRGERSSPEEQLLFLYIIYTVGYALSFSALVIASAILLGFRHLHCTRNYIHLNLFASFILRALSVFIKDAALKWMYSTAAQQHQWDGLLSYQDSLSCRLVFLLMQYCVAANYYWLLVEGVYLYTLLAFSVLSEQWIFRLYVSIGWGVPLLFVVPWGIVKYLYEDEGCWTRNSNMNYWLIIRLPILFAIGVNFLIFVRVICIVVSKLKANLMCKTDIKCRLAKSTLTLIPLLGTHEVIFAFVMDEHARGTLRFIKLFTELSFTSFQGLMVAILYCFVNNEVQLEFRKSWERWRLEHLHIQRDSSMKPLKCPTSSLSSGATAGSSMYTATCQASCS
Sequence of Voltage-gated inwardly rectifying potassium channel KCNH2 (Homo sapiens) (Q12809 whole entry, looked up): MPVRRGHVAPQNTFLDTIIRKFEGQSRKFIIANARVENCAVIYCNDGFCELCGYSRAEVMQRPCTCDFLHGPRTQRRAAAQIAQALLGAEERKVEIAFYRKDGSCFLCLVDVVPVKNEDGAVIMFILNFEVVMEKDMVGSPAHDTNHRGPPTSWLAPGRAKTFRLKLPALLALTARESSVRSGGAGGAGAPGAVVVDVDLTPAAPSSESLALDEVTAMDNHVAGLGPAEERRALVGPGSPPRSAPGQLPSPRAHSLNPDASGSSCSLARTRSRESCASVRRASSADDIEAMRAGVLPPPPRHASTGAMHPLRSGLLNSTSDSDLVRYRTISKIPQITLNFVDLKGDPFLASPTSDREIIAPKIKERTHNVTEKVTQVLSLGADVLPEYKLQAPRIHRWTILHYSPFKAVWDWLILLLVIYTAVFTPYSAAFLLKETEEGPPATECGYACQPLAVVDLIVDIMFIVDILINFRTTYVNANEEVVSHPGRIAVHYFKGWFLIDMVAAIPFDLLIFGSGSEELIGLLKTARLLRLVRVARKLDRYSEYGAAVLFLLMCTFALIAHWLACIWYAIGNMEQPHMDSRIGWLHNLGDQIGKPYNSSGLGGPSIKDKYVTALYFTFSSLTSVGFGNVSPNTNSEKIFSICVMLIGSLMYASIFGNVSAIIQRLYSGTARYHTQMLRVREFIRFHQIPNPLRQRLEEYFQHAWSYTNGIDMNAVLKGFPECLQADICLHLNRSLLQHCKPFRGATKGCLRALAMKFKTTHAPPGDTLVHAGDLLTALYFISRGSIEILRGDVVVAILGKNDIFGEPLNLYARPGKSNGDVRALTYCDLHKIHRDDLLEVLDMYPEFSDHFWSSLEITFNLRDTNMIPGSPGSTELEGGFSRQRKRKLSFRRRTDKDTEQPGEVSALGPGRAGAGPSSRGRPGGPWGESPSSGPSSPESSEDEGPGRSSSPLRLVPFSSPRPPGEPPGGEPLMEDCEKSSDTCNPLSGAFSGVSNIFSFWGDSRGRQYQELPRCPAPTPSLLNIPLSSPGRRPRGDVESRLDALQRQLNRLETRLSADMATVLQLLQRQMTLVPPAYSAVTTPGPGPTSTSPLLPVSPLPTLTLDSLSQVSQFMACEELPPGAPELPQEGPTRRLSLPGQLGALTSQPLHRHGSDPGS
Sequence of Glucocorticoid receptor (Homo sapiens) (P04150 whole entry, looked up): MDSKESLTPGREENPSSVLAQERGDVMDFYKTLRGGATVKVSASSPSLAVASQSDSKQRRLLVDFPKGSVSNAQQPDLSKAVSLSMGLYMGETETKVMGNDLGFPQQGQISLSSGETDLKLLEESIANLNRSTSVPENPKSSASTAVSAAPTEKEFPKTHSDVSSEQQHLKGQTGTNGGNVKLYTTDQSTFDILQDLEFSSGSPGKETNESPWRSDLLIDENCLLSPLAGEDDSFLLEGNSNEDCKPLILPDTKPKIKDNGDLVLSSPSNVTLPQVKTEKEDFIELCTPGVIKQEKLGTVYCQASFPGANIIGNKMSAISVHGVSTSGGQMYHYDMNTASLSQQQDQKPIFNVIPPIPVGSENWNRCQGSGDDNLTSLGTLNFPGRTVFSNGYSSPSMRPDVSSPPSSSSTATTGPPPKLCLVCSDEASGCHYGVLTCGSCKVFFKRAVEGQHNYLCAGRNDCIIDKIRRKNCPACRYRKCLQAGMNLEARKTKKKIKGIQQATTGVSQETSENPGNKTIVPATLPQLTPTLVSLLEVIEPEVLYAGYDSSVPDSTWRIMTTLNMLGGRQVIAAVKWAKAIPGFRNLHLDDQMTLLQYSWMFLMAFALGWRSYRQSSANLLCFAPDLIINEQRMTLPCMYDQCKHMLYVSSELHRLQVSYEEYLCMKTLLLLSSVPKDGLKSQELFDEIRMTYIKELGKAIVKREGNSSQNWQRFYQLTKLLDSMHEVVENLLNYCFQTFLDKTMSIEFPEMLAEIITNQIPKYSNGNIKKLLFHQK

N[C@@H]1CONC1=O
inactive: Potency [1] | Potency [2] | Potency [3] | Potency [4] | outcome [5] | outcome [6] | outcome [7] | outcome [8]

C[C@]12CCC(=O)C=C1CC[C@@H]1[C@@H]2[C@@H](O)C[C@@]2(C)[C@H]1CC[C@]2(O)C(=O)CO
7.22%: max response [15]
46.7%: max response [10]
inactive: Potency [9] | outcome [11] | outcome [12] | outcome [13] | outcome [14] | max response [16] -13.2% | activity change % (negative = inhibition) [17] 20.5% | outcome [6] | outcome [7] | outcome [8]

CC(C)NCC(O)COc1ccc(COCCOC(C)C)cc1 (stereo not given)
inactive: Potency [1] | Potency [2] | Potency [3] | Potency [4] | outcome [6] | outcome [7] | outcome [8]

CCCCNc1cc(C(=O)O)cc(S(N)(=O)=O)c1Oc1ccccc1
inactive: Potency [1] | Potency [2] | Potency [3] | Potency [4] | outcome [5] | outcome [6] | outcome [7] | outcome [8]

Cc1[nH]c(=O)c(C#N)cc1-c1ccncc1
inactive: outcome [12] | outcome [14] | max response [16] -8.79% | activity change % (negative = inhibition) [17] -2.81% | Potency [2] | Potency [3] | outcome [6] | outcome [7] | outcome [8]
-2.65%: max response [15]

CCCC(CCC)C(=O)O
inactive: Potency [9] | outcome [12] | outcome [18] | outcome [13] | outcome [14] | activity change % (negative = inhibition) [17] -9.25% and 16% | Potency [1] | Potency [2] | Potency [3] | Potency [4] | outcome [6] | outcome [7] | outcome [8]

CCCc1nc2c(C)cc(-c3nc4ccccc4n3C)cc2n1Cc1ccc(-c2ccccc2C(=O)O)cc1
inactive: Potency [1]

O=c1[nH]cnc2[nH]ncc12
-6.19%: max response [15]
inactive: Potency [9] | outcome [11] | outcome [12] | outcome [18] | outcome [13] | outcome [20] | outcome [14] | max response [16] -1.1% | activity change % (negative = inhibition) [17] 5.35% | Potency [1] | Potency [2] | Potency [3] | Potency [4] | outcome [6] | outcome [7] | outcome [8]
-19.9%: max response [10]
-0.239%: max response [19]

NS(=O)(=O)c1cc2c(cc1Cl)NC=NS2(=O)=O
-2.78%: max response [15]
inactive: outcome [11] | outcome [12] | outcome [18] | outcome [13] | outcome [20] | outcome [14] | max response [16] 14.3% | activity change % (negative = inhibition) [17] -11.5% | Potency [1] | Potency [2] | Potency [3] | Potency [4] | outcome [5] | outcome [6] | outcome [7] | outcome [8]
-29%: max response [10]
-7.55%: max response [19]

NNCCc1ccccc1
inactive: Potency [1] | Potency [3] | Potency [4] | outcome [7] | outcome [8]

CCOC(=O)C1=C[C@]2(CC)CCCN3CCc4c(n1c1ccccc41)[C@@H]32
inactive: Potency [2] | Potency [4] | outcome [5] | outcome [6] | outcome [7] | outcome [8]
active: Potency [1] 141 nM and 31.6 nM

Nc1nc2c(ncn2COCCO)c(=O)[nH]1
inactive: Potency [2] | Potency [3] | Potency [4] | outcome [6] | outcome [7] | outcome [8]
